Source: PubChem BioAssay AID686940 (The Scripps Research Institute Molecular Screening Center, 2013)
The whole screen tested about 370,000 compounds, of which about 2,600 (0.7%) were called active. This is one part of a sample in which actives are shown more often than they occur. Values without a mark were called inactive.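 The calls were made as follows: active = inhibition above a per-plate cutoff, mean inhibition of test wells between control levels plus 3 SD (cut at about 38% in these data); inactive = the rest.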

biological target: COUP transcription factor 2 (Homo sapiens) (UniProt P24468); experiment: COUP-TFII reporter suppression in human cells – cell-based, luciferase reporter, HEK293T, luminescence, primary screen (AID 686940); conditions: HEK293T NGFI-A luciferase reporter, at 8.6 µM, hits give high values;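 also: cells cotransfected with COUP-TFII expression vector driving the NGFI-A reporter; 0% = median of COUP-TF2 test wells and 100% = reporter-only cells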
Sequence (P24468 whole entry, looked up): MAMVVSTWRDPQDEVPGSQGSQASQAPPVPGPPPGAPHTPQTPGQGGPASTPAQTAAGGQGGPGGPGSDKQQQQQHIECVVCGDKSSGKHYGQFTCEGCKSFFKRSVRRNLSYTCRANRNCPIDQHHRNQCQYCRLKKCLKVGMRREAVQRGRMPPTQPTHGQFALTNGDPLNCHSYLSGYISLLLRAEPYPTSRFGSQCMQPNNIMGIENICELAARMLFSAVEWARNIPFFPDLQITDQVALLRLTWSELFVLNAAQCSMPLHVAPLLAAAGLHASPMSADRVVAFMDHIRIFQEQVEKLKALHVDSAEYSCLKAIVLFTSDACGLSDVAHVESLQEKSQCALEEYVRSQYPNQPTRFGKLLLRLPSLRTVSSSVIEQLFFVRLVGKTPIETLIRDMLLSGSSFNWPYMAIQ

Row | SMILES | inhibition
1 | CCOc1ccc(-c2cc(C)[n+](CCN(CC)CC)c(-c3ccc(OCC)cc3)c2)cc1 | 65.8% (active)
2 | Cc1ccc(P(=S)(c2ccc(C)o2)N2CCOCC2)o1 | -6.39%
3 | CC(=NC1CCN(Cc2ccccc2)CC1)c1c(O)n(C)c(=O)n(C)c1=O | -7.27%
4 | c1ccc(C(CN2CCCCC2)c2ccccc2)cc1 | 5.82%
5 | CCC(C)NC1(c2ccccc2)CCCCC1 (stereo not given) | 6.15%
6 | COC1C(O)C(C)OC(OC2CCC3(C=O)C(CCC4C3CCC3(C)C(C5=CC(=O)OC5)CCC43O)C2)C1O (stereo not given) | 78.5% (active)
7 | O=S(=O)(c1ccccc1)N1CCC2CCNC2C1 (stereo not given) | 12.5%
8 | Cc1cccc(NC(=O)OC2CN3CCC2CC3)c1 (stereo not given) | -3.61%
9 | Cc1cc(N2CCNC[C@@H]2C)ccc1N1CC[C@H](O)C1 | 14.6%
10 | Cc1ccccc1CCC[C@@H](CC1CCCCC1)CN(C)C(=O)Oc1ccccc1 | 0.63%
11 | CCC/C(=N\O)c1c[nH]c2ccccc12 | -11.3%
12 | Brc1ccc2c(c1)CNCc1cnnn1-2 | -8.52%
13 | Clc1ccc([C@@H]2CC3CCC2N3)cn1 (stereo not given in full) | -1.27%
14 | CCCCCCCCCCCCn1ccc(=N)cc1 | 81.1% (active)
15 | CO[C@H]([C@H](C)/C=C/N(C)C=O)[C@@H](C)C(=O)CC[C@H](C)[C@H](O)[C@H](C)[C@H]1OC(=O)/C=C/C(C)=C/[C@H](O)[C@H](OC)C[C@@H]2C=CC[C@@H](C[C@H](OC)[C@@]3(CO3)[C@@H](OC)C[C@@H](OC)[C@@H]1C)O2 | -21.1%
16 | CC(C)Oc1cccc(C(=O)C2CCCN(C3CCOCC3)C2)c1 (stereo not given) | -4.53%
17 | COP(=O)(Sc1ccccc1)C(Cc1ccccc1)NC(=O)OCc1ccccc1 (stereo not given) | -13.2%
18 | O=C(C1CC(=O)N(C2CCCC2)C1)N1CCC2(CC1)OCCO2 (stereo not given) | -6.43%
19 | O=c1c2ccccc2nc(CBr)n1-c1ccc(Cl)cc1 | 6.6%
20 | CC1=CC(=Cc2sc3ccccc3[n+]2C)C=C(C)O1 | 71.6% (active)
21 | CCC(C)(O)C(=O)OC1C(=O)OC2CC3C(C)=CC(=O)C(O)C3(C)C3C4(O)OCC23C1C(C)C4O (stereo not given) | 89.2% (active)
22 | CS(=O)(=O)N1CCC2CCNC2C1 (stereo not given) | 8.62%
23 | COc1ccc2c(c1)[C@@]13CCCCC1[C@@H](C2)NCC3 (stereo not given in full) | -12.9%
24 | CC(=C1C(=O)c2ccccc2C1=O)N1CCN(CCN=Cc2c(O)n(C)c(=O)n(C)c2=O)CC1 | 13.2%
25 | COC(=O)C1=C(c2ccc(-c3ccccc3)c(F)c2)C[C@@H]2CC[C@H]1N2C(=O)NCc1ccc(F)cc1 | 9.38%
26 | O=C(NCC1=C(c2ccc3ccccc3c2)C[C@@H]2CC[C@H]1N2Cc1ccco1)c1cccs1 | -9.66%
27 | CCN(CC)C(=O)[C@@H]1C=C2c3cccc4[nH]c(Br)c(c34)C[C@H]2N(C)C1 | 14.9%
28 | C[C@]12CC[C@H](O)C[C@H]1CC[C@@H]1C2CC[C@]2(C)[C@@H](C3=CC(=O)OC3)[C@@H](O)C[C@]12O (stereo not given in full) | 44.1% (active)
29 | NCCc1ccc(S(=O)(=O)F)cc1 | 18.9%
30 | COc1cc(OC)cc(C(=O)NCCN2CCC3(CC2)C(=O)NCN3c2ccccc2)c1 | 0.55%
